Results reported in the supplement of paper PMC10646978.
± gives the standard deviation.

Key:
Conditions in all cases: modulator concentration 10 µM
[1] = system: RAW-Dual (murine macrophage reporter line); test: NF-kB reporter (SEAP) activity fold change vs agonist alone; higher = enhanced NF-kB activity
Summary of the method: (§1)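 Compound reached 10 μM final in each well by pin transfer, onto RAW-Dual murine macrophage reporter cells seeded at 50 000 per well in 384-well plates. After 1 hour at 37 °C, the cells were stimulated overnight with a PRR agonist. SEAP in the supernatant was read with QUANTI-Blue at 620 nm absorbance for NF-κB, and Lucia luciferase was read with QUANTI-Luc luminescence for IRF. Each signal was turned into fold change against the mean agonist-only control on the same plate, and two replicate plates were averaged with propagated errors.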

[2] = system: RAW-Dual (murine macrophage reporter line); test: IRF reporter (Lucia luciferase) activity fold change vs agonist alone; higher = enhanced IRF activity
Summary of the method: as §1

[3] = system: RAW-Dual (murine macrophage reporter line); test: viability score (confluency relative to resting cells, overnight) (fraction); higher = more viable, active = viable (0.7 or more)
Summary of the method: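 In 384-well plates, RAW-Dual macrophages received compound at a final 10 μM overnight. Two confluency masks were then made with IncuCyte software from IncuCyte images of all imaged wells. The viability score is defined as confluency relative to resting cells. Passing the cutoff required both masks to lie above 70% of resting cells.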

[4] = agonist: CpG ODN 1826 0.5 ug/mL

| SMILES | NF-kB reporter [1, 4] | NF-kB reporter ([1]; agonist: LPS 0.1 ug/mL) | NF-kB reporter ([1]; agonist: MPLA […]) | IRF reporter ([2]; agonist: 3'3'-cGAMP 10 ug/mL) | IRF reporter ([2]; agonist: LPS 0.1 ug/mL) | IRF reporter ([2]; agonist: MPLA […]) | viability score [3] |
| --- | --- | --- | --- | --- | --- | --- | --- |
| O=C1CN(CCC2=CCCCC2)C2CS(=O)(=O)CC2N1c1ccc(Cl)cc1 (stereo not drawn) | 1.01 ± 0.12 | 1.07 ± 0.089 | 0.849 ± 0.071 | 0.786 ± 0.051 | 0.892 ± 0.078 | 1 ± 0.13 | 1.01 (active) |
| O=C(c1cc2nc(-c3ccccc3)cc(-c3ccccc3)n2n1)N1CCCCCC1 | 0.999 ± 0.081 | 1.16 ± 0.077 | 0.976 ± 0.065 | 0.965 ± 0.035 | 1.37 ± 0.19 | 1.12 ± 0.078 | 1.02 (active) |
| COc1ccc(-c2nc3cc(C4=NNC(=O)CC4C)ccc3[nH]2)cc1 (stereo not drawn) | 2.4 ± 0.37 | 1.37 ± 0.23 | 1.14 ± 0.073 | 0.164 ± 0.057 | 1.07 ± 0.25 | 1.33 ± 0.12 | 0.775 (active) |
| COc1ccc(-c2oc3ccc(OC)cc3c2C(=O)Nc2ccccc2Cl)cc1 | 0.872 ± 0.051 | 1.05 ± 0.11 | 1.42 ± 0.041 | 0.756 ± 0.052 | 0.865 ± 0.062 | 1.84 ± 0.28 | 1 (active) |
| Cc1ccc(NC(=O)Nc2c(C)nc(N3CCN(C)CC3)nc2C)cc1F | 0.993 ± 0.049 | 1.03 ± 0.11 | 0.818 ± 0.037 | 0.925 ± 0.046 | 1.21 ± 0.083 | 1.17 ± 0.15 | 0.97 (active) |
| Cl.O=C1CN2Cc3c(ccc(Cl)c3Cl)NC2=N1 | 0.954 ± 0.13 | 0.963 ± 0.17 | 0.96 ± 0.077 | 0.959 ± 0.051 | 1.24 ± 0.29 | 0.993 ± 0.2 | 1.01 (active) |
| CCOc1cc2ncc(C#N)c(Nc3ccc(OCc4ccccn4)c(Cl)c3)c2cc1NC(=O)/C=C/CN(C)C | 0.161 ± 0.007 | 0.781 ± 0.075 | 0.907 ± 0.092 | 0.694 ± 0.032 | 1.46 ± 0.26 | 1.56 ± 0.57 | 0.977 (active) |
| O=C(c1ccc(OC(F)(F)F)cc1)N1CCC(Oc2cnccn2)CC1 | 1.05 ± 0.42 | 1.23 ± 0.061 | 1.04 ± 0.066 | 0.902 ± 0.03 | 1.19 ± 0.13 | 1.28 ± 0.13 | 0.996 (active) |
| Cc1ccc(CCC(=O)N2CC(N3C(=O)C4CC=CCC4C3=O)C2)cc1F (stereo not drawn) | 0.728 ± 0.26 | 1.1 ± 0.1 | 1 ± 0.044 | 0.741 ± 0.037 | 1.05 ± 0.12 | 0.87 ± 0.092 | 1 (active) |
| O=C(NC(=S)Nc1ccc2[nH]c(=O)[nH]c2c1)c1ccc(F)cc1 | 0.943 ± 0.095 | 1.03 ± 0.066 | 0.933 ± 0.064 | 0.927 ± 0.032 | 1.26 ± 0.13 | 1.05 ± 0.16 | 1.01 (active) |
| COc1ccc(CN2CCN(c3cc(C)nc4c5c(C)cc(C)nc5nn34)CC2)cc1F | 1.02 ± 0.08 | 0.961 ± 0.071 | 1.06 ± 0.13 | 1.17 ± 0.037 | 1.34 ± 0.18 | 1.42 ± 0.2 | 0.995 (active) |
| O=C(Nc1cccnc1)c1ccc(OC2CCOCC2)nc1 | 1.08 ± 0.37 | 0.97 ± 0.06 | 1 ± 0.063 | 0.912 ± 0.046 | 1.05 ± 0.13 | 1.3 ± 0.14 | 0.99 (active) |
| COCC(C)NC(=O)c1ccc(Cl)c(Cl)c1 (stereo not drawn) | 1.13 ± 0.12 | 0.926 ± 0.079 | 0.984 ± 0.043 | 0.953 ± 0.034 | 0.966 ± 0.05 | 0.992 ± 0.1 | 0.997 (active) |
| CC1(C)CCCC2(C)C1CCC1(C)OC(=O)CC12 (stereo not drawn) | 0.532 ± 0.077 | 0.669 ± 0.11 | 0.762 ± 0.026 | 0.943 ± 0.11 | 0.929 ± 0.07 | 1.37 ± 0.18 | 0.159 (inactive) |
